Results taken from paper PMC7862700, “An all-to-all approach to the identification of sequence-specific readers for epigenetic DNA modifications on cytosine”.

Experiments:
Experiment in all cases: DAPPL (digital affinity profiling via proximity ligation, sequencing); 10 mM Tris-HCl pH 7.5, 50 mM NaCl, 1 mM DTT, 4% glycerol, room temperature, 30 min; GST-TFs on glutathione beads, 16-mer random dsDNA library, 0.1% formaldehyde crosslink after washing; high values mean tight binding
Details in all cases: protein: recombinant; tags: N-terminal GST; dsDNA, one strand shown
ERF = target: T1, ERF (Homo sapiens, UniProt P50548 1-548)
T1 sequence: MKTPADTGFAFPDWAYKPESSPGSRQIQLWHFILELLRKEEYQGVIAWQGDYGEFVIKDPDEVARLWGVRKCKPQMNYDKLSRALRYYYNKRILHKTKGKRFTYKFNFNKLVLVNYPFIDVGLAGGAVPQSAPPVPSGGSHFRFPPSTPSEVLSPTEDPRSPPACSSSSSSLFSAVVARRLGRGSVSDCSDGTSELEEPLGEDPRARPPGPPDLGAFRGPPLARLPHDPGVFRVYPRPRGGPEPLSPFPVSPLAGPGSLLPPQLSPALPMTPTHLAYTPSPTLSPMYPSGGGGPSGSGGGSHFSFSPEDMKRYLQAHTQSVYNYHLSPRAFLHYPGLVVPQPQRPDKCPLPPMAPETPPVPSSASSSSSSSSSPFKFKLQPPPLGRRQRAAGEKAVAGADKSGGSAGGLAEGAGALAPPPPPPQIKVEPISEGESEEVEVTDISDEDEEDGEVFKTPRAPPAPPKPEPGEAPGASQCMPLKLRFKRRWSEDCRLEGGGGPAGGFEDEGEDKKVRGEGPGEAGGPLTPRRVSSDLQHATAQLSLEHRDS
Outline: (§1)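 Yeast served to express human transcription factors as GST fusions, which were then captured on glutathione beads and labelled with DNA barcodes. Pooled with a tag-only sample, they were incubated with 200 nmole of a 16-mer random double-stranded DNA library for 30 min at room temperature in Tris/NaCl/DTT/glycerol buffer, washed, crosslinked with 0.1% formaldehyde, ligated by proximity, amplified by PCR and sequenced. Dividing each hexamer's read frequency for a factor by its frequency for the tag-only sample gives the binding signal.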

ETV3L = target: T2, ETV3L (Homo sapiens, UniProt Q6ZN32 1-361)
T2 sequence: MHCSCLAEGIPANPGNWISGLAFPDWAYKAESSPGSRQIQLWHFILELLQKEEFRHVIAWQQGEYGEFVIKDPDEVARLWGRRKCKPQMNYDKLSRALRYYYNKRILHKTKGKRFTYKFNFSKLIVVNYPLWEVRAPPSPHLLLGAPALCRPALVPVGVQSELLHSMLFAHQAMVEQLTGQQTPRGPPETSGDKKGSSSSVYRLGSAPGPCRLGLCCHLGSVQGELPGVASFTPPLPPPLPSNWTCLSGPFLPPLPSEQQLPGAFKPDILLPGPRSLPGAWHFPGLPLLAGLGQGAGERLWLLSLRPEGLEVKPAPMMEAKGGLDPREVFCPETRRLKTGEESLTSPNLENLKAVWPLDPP
Outline: as §1

ETS2 = target: T3, ETS2 (Homo sapiens, UniProt P15036 1-469)
T3 sequence: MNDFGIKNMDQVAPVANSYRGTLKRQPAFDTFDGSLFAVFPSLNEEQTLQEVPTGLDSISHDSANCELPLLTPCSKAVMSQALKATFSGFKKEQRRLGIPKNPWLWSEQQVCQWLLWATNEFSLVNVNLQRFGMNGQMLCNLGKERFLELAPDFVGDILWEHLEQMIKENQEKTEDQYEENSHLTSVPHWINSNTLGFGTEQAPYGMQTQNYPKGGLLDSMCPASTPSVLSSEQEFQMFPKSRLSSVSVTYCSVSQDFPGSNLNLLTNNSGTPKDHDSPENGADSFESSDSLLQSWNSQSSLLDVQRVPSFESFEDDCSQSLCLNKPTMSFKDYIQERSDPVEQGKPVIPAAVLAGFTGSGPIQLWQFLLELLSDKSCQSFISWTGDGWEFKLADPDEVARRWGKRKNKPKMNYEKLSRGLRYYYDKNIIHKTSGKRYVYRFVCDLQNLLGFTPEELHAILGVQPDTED
Outline: as §1

SPDEF = target: T4, SPDEF (Homo sapiens, UniProt O95238 1-335)
T4 sequence: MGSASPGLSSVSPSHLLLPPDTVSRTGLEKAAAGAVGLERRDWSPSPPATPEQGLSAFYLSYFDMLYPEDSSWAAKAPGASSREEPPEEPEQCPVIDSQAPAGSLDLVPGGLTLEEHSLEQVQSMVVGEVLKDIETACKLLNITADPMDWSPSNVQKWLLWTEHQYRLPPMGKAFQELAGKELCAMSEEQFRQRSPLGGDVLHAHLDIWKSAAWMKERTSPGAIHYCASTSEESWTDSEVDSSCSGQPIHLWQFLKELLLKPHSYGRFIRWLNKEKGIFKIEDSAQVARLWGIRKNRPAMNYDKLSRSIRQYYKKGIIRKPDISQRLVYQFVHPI
Outline: as §1

ETV7 = target: T5, ETV7 (Homo sapiens, UniProt Q9Y603 1-341)
T5 sequence: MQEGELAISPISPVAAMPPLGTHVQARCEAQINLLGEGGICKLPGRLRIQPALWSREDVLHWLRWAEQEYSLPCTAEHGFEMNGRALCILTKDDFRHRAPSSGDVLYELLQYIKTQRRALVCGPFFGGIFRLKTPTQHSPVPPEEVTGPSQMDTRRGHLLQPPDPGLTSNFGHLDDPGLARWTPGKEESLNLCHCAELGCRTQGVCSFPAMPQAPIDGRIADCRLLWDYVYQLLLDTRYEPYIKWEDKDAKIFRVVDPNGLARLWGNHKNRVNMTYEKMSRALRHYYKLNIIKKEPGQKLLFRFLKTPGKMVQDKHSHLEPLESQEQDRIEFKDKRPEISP
Outline: as §1

ELF5 = target: T6, ELF5 (Homo sapiens, UniProt Q9UKW6-2 1-255)
T6 sequence: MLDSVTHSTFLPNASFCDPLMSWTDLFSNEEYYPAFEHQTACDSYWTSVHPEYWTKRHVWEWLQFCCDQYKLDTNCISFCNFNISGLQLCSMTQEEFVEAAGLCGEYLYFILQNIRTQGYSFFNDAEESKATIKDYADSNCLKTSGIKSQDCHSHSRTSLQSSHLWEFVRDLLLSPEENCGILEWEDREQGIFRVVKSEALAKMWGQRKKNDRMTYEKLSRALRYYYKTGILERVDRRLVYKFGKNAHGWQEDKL
Outline: as §1

ETV3 = target: T7, ETV3 (Homo sapiens, UniProt P41162-2 1-143)
T7 sequence: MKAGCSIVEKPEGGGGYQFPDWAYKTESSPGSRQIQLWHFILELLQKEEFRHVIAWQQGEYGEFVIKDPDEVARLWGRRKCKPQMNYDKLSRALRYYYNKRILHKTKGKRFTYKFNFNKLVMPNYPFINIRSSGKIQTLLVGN
Outline: as §1

ETV6 = ETV6 (Homo sapiens, UniProt P41212 1-452)
ETV6, sequence (P41212 whole entry): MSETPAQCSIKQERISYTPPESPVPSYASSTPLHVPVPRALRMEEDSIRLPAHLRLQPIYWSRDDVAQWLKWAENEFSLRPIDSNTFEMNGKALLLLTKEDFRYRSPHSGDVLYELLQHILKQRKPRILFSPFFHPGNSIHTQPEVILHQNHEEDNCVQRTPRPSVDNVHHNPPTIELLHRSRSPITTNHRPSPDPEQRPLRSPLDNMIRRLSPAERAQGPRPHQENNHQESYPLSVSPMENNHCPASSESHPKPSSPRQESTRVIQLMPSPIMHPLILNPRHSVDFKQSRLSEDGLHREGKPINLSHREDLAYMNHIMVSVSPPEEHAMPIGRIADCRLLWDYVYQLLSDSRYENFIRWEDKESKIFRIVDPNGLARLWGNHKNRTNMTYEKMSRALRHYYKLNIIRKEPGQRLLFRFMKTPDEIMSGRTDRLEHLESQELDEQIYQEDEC
Outline: as §1

Row | Sequence | binding signal (ERF) | binding signal (ETV3L) | binding signal (ETS2) | binding signal (SPDEF) | binding signal (ETV7) | binding signal (ELF5) | binding signal (ETV3) | binding signal (ETV6)
1 | GTACTC | 1.06 fold enrichment (6-mer frequency, TF over GST control) | 1.15 fold enrichment (6-mer frequency, TF over GST control) | 1.13 fold enrichment (6-mer frequency, TF over GST control) | 1.02 fold enrichment (6-mer frequency, TF over GST control) | 1 fold enrichment (6-mer frequency, TF over GST control) | 1.12 fold enrichment (6-mer frequency, TF over GST control) | 1.11 fold enrichment (6-mer frequency, TF over GST control) | 1.14 fold enrichment (6-mer frequency, TF over GST control)
2 | CTGGAC | 1.03 fold enrichment (6-mer frequency, TF over GST control) | 1.22 fold enrichment (6-mer frequency, TF over GST control) | 1.07 fold enrichment (6-mer frequency, TF over GST control) | 1.12 fold enrichment (6-mer frequency, TF over GST control) | 1.09 fold enrichment (6-mer frequency, TF over GST control) | 1.16 fold enrichment (6-mer frequency, TF over GST control) | 1.06 fold enrichment (6-mer frequency, TF over GST control) | 1.09 fold enrichment (6-mer frequency, TF over GST control)
3 | CCGCCG | 1.18 fold enrichment (6-mer frequency, TF over GST control) | 1.2 fold enrichment (6-mer frequency, TF over GST control) | 1.22 fold enrichment (6-mer frequency, TF over GST control) | 1.34 fold enrichment (6-mer frequency, TF over GST control) | 1.2 fold enrichment (6-mer frequency, TF over GST control) | 1.31 fold enrichment (6-mer frequency, TF over GST control) | 1.31 fold enrichment (6-mer frequency, TF over GST control) | 1.23 fold enrichment (6-mer frequency, TF over GST control)
4 | CACCCG | 1.25 fold enrichment (6-mer frequency, TF over GST control) | 1.32 fold enrichment (6-mer frequency, TF over GST control) | 1.19 fold enrichment (6-mer frequency, TF over GST control) | 1.28 fold enrichment (6-mer frequency, TF over GST control) | 1.15 fold enrichment (6-mer frequency, TF over GST control) | 1.19 fold enrichment (6-mer frequency, TF over GST control) | 1.25 fold enrichment (6-mer frequency, TF over GST control) | 1.11 fold enrichment (6-mer frequency, TF over GST control)
5 | ATTACG | 1.15 fold enrichment (6-mer frequency, TF over GST control) | 1.15 fold enrichment (6-mer frequency, TF over GST control) | 1.29 fold enrichment (6-mer frequency, TF over GST control) | 1.21 fold enrichment (6-mer frequency, TF over GST control) | 1.12 fold enrichment (6-mer frequency, TF over GST control) | 1.12 fold enrichment (6-mer frequency, TF over GST control) | 1.22 fold enrichment (6-mer frequency, TF over GST control) | 1.23 fold enrichment (6-mer frequency, TF over GST control)
6 | CTGCCA | 1.18 fold enrichment (6-mer frequency, TF over GST control) | 1.25 fold enrichment (6-mer frequency, TF over GST control) | 1.18 fold enrichment (6-mer frequency, TF over GST control) | 1.15 fold enrichment (6-mer frequency, TF over GST control) | 1.08 fold enrichment (6-mer frequency, TF over GST control) | 1.2 fold enrichment (6-mer frequency, TF over GST control) | 1.09 fold enrichment (6-mer frequency, TF over GST control) | 1.14 fold enrichment (6-mer frequency, TF over GST control)
7 | TACCGA | 1.05 fold enrichment (6-mer frequency, TF over GST control) | 1.13 fold enrichment (6-mer frequency, TF over GST control) | 1.12 fold enrichment (6-mer frequency, TF over GST control) | 1.12 fold enrichment (6-mer frequency, TF over GST control) | 1.01 fold enrichment (6-mer frequency, TF over GST control) | 1.08 fold enrichment (6-mer frequency, TF over GST control) | 1.09 fold enrichment (6-mer frequency, TF over GST control) | 1.09 fold enrichment (6-mer frequency, TF over GST control)
8 | TGATTC | 1.07 fold enrichment (6-mer frequency, TF over GST control) | 1.09 fold enrichment (6-mer frequency, TF over GST control) | 1.06 fold enrichment (6-mer frequency, TF over GST control) | 1.04 fold enrichment (6-mer frequency, TF over GST control) | 1.13 fold enrichment (6-mer frequency, TF over GST control) | 1.03 fold enrichment (6-mer frequency, TF over GST control) | 1.15 fold enrichment (6-mer frequency, TF over GST control) | 1.06 fold enrichment (6-mer frequency, TF over GST control)
9 | TTGTTG | 1.13 fold enrichment (6-mer frequency, TF over GST control) | 1.21 fold enrichment (6-mer frequency, TF over GST control) | 1.1 fold enrichment (6-mer frequency, TF over GST control) | 1.11 fold enrichment (6-mer frequency, TF over GST control) | 1.12 fold enrichment (6-mer frequency, TF over GST control) | 1.13 fold enrichment (6-mer frequency, TF over GST control) | 1.19 fold enrichment (6-mer frequency, TF over GST control) | 1.07 fold enrichment (6-mer frequency, TF over GST control)
10 | GTATAA | 1.13 fold enrichment (6-mer frequency, TF over GST control) | 1.14 fold enrichment (6-mer frequency, TF over GST control) | 1.08 fold enrichment (6-mer frequency, TF over GST control) | 1.07 fold enrichment (6-mer frequency, TF over GST control) | 1.11 fold enrichment (6-mer frequency, TF over GST control) | 1.11 fold enrichment (6-mer frequency, TF over GST control) | 1.08 fold enrichment (6-mer frequency, TF over GST control) | 1.08 fold enrichment (6-mer frequency, TF over GST control)
11 | TGGTGT | 1.19 fold enrichment (6-mer frequency, TF over GST control) | 1.25 fold enrichment (6-mer frequency, TF over GST control) | 1.32 fold enrichment (6-mer frequency, TF over GST control) | 1.23 fold enrichment (6-mer frequency, TF over GST control) | 1.08 fold enrichment (6-mer frequency, TF over GST control) | 1.14 fold enrichment (6-mer frequency, TF over GST control) | 1.25 fold enrichment (6-mer frequency, TF over GST control) | 1.31 fold enrichment (6-mer frequency, TF over GST control)
12 | ACTGAC | 1.18 fold enrichment (6-mer frequency, TF over GST control) | 1.19 fold enrichment (6-mer frequency, TF over GST control) | 1.32 fold enrichment (6-mer frequency, TF over GST control) | 1.18 fold enrichment (6-mer frequency, TF over GST control) | 1.26 fold enrichment (6-mer frequency, TF over GST control) | 1.21 fold enrichment (6-mer frequency, TF over GST control) | 1.21 fold enrichment (6-mer frequency, TF over GST control) | 1.19 fold enrichment (6-mer frequency, TF over GST control)
13 | CTACAA | 1.05 fold enrichment (6-mer frequency, TF over GST control) | 1.15 fold enrichment (6-mer frequency, TF over GST control) | 1.16 fold enrichment (6-mer frequency, TF over GST control) | 1.14 fold enrichment (6-mer frequency, TF over GST control) | 1.01 fold enrichment (6-mer frequency, TF over GST control) | 1.16 fold enrichment (6-mer frequency, TF over GST control) | 1.1 fold enrichment (6-mer frequency, TF over GST control) | 1.18 fold enrichment (6-mer frequency, TF over GST control)
14 | ATCTGA | 1.2 fold enrichment (6-mer frequency, TF over GST control) | 1.19 fold enrichment (6-mer frequency, TF over GST control) | 1.17 fold enrichment (6-mer frequency, TF over GST control) | 1.1 fold enrichment (6-mer frequency, TF over GST control) | 1.04 fold enrichment (6-mer frequency, TF over GST control) | 1.08 fold enrichment (6-mer frequency, TF over GST control) | 1.06 fold enrichment (6-mer frequency, TF over GST control) | 1.13 fold enrichment (6-mer frequency, TF over GST control)
15 | GTTCCC | 1.31 fold enrichment (6-mer frequency, TF over GST control) | 1.22 fold enrichment (6-mer frequency, TF over GST control) | 1.28 fold enrichment (6-mer frequency, TF over GST control) | 1.29 fold enrichment (6-mer frequency, TF over GST control) | 1.3 fold enrichment (6-mer frequency, TF over GST control) | 1.48 fold enrichment (6-mer frequency, TF over GST control) | 1.31 fold enrichment (6-mer frequency, TF over GST control) | 1.28 fold enrichment (6-mer frequency, TF over GST control)
